Hit rate of the full screen: of about 190,000 compounds, about 810 (0.43%) were called active. The list comes from a sample in which actives are over-represented; it also holds similar structures and randomly drawn compounds. Unmarked numbers belong to inactive results. No stated cut-off is given here; in the data, active means inhibition above about 50%; inactive means the rest.
Each compound was assayed against Mannose-6-phosphate isomerase (Homo sapiens) (UniProt P34949) (assay: MPI enzyme activity inhibition – biochemical, fluorescence intensity, coupled assay, primary screen (AID 1209;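 further: plate controls were DMSO vehicle for no effect and wells lacking substrate for full effect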)). Conditions: purified PMI enzyme, at 20 µM, stronger effect = higher value.
Chain of Mannose-6-phosphate isomerase (Homo sapiens) (P34949 whole entry, looked up): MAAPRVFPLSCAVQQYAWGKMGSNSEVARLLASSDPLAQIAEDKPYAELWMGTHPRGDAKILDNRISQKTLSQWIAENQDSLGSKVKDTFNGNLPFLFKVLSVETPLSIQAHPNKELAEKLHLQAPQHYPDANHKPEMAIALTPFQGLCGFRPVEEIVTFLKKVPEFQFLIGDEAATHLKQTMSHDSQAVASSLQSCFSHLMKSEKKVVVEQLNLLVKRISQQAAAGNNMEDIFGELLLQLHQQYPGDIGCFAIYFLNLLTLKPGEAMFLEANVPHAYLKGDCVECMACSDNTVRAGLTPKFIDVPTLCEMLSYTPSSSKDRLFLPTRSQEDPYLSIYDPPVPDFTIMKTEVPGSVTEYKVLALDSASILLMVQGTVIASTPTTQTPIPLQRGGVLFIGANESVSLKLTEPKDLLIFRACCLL
`CN1C(=O)SC(Nc2ccc(F)cc2)C1=O` (centres undefined) was tested, and the inhibition was 3.1%. For `O=C1c2ccccc2C(=O)N1c1ccc(-c2nc3ccccc3o2)cc1`, the inhibition was -2.8%. `O=C(CCc1ccccc1)NC(=S)NCc1ccco1` showed an inhibition of 7.5%. `CC(=O)c1c(C)[nH]c(C(=O)O)c1C` was tested, and the inhibition was 13.6%. `COC(=O)C1=C(NC(=O)c2ccc(C)c(C)c2)CCS1` gave an inhibition of 3.8%. For `O=C(CNS(=O)(=O)c1cccs1)Nc1ccc2c(c1)OCCO2`, the inhibition was 9.1%. `C=CCSc1nc2sc3c(c2c(=O)n1CC=C)CCc1ccccc1-3` was tested, and the inhibition was 10.5%. In the case of `O=C(CCc1ccccc1)OCC(=O)c1cccc([N+](=O)[O-])c1`, the inhibition is reported as 3.7%. Work on `Cc1cccnc1Nc1nc(-c2ccc(O)cc2O)cs1` yielded an inhibition of 10.6%. For `CCOC(=O)c1c(C2COc3ccccc3O2)csc1N` (centres undefined), the inhibition was 19.8%. `Cc1ccc(CN(c2ccc(C(=O)NCc3cccnc3)cc2)S(C)(=O)=O)cc1` showed an inhibition of -2.9%. For `CC(C)(C)c1ccccc1OCCCCCn1ccnc1`, the inhibition was 14%. With `N/C(=N/O)c1nc(N2CCCCC2)nc(N2CCCCC2)n1` the inhibition was 2.2%. With `CC(C)(C)C1=Nn2c(nnc2-c2n[nH]c3c2CCC3)SC1` the inhibition was 75.8% (active). In the case of `S=C(c1ccc(-c2cc(Cl)ccc2Cl)o1)N1CCOCC1`, the inhibition is reported as 11.6%. `O=C(CCCc1nc2ccccc2s1)Nc1ccccc1` showed an inhibition of -15.5%. Compound `CCn1ncc(C2=NOC(C(=O)Nc3cccc(O)c3)C2)c1C` (centres undefined) has an inhibition of -18.7%. In the case of `Fc1ccc(NC(=S)Nc2nccs2)cc1`, the inhibition is reported as 2.2%. In the case of `CCCCn1c(NC(=O)c2ccco2)c(S(=O)(=O)c2ccc(C)cc2)c2nc3ccccc3nc21`, the inhibition is reported as 50.9% (active). In the case of `Cn1cnc2ccc([N+](=O)[O-])cc2c1=O`, the inhibition is reported as -6%. For `COC(=O)c1sccc1NC(=O)CSc1ccccc1N`, the inhibition was 12.4%. Work on `O=C(Cc1csc(N2CCOCC2)n1)N/N=C/c1cccc(O)c1` yielded an inhibition of 3.3%. In the case of `CCC(C)C1=CC(=Nc2c(C)n(C)n(-c3ccccc3)c2=O)C=C(C(C)CC)C1=O` (centres undefined), the inhibition is reported as 52.2% (active). With `CCOC(=O)c1c(C)oc2c1C(=O)c1ccccc1C2=O` the inhibition was -48.2%. `O=C(NC1CC1)C1CCN(c2ncnc3c2sc2cccc(F)c23)CC1` was tested, and the inhibition was 7.9%. With `CCC1(C)Cc2[nH]c(=O)c(C#N)cc2CO1` (centres undefined) the inhibition was 2.9%. For `CCO[C@H]1OC(C(=O)N2CCN(Cc3ccc4c(c3)OCO4)CC2)=C[C@@H](c2ccccc2)[C@@H]1CCCO`, the inhibition was 7.5%. In the case of `NC(=O)NC(=O)CC1S/C(=N/N=C2\CSC(=O)N2)NC1=O` (centres undefined), the inhibition is reported as 48.8%. Compound `COc1cc(/C=N/Nc2ccccn2)ccc1OCC(C)C` has an inhibition of -6.3%. `CC(C)CC(C(=O)NC1CCCCC1)N(Cc1cccs1)C(=O)c1snc(C(N)=O)c1N` (centres undefined) was tested, and the inhibition was 101% (active). With `O=C(N/N=C\c1ccc(-c2ccccc2[N+](=O)[O-])o1)C1COc2ccccc2O1` (centres undefined) the inhibition was 33.9%. Work on `COc1ccc(C2(c3ccc(O)cc3O)CC(c3ccccc3Cl)NC(=S)N2)cc1` (centres undefined) yielded an inhibition of 11.9%. For `Cc1ccc(C(=O)c2c(NC(=O)c3ccccc3)sc(C)c2C)cc1`, the inhibition was 59.8% (active). `c1ccc(C2COC(c3cccs3)=N2)cc1` (centres undefined) gave an inhibition of 9.4%. For `CCOC(=O)Cn1nc(C)n(-c2ccc(C(C)(C)C)cc2)c1=O`, the inhibition was 12.5%. For `Cc1c(Nc2cc(N3CCCCCC3)c3nonc3c2[N+](=O)[O-])c(=O)n(-c2ccccc2)n1C`, the inhibition was 55% (active). With `COc1ccc(CNC(=O)CCCNS(=O)(=O)c2cccc3nonc23)cc1` the inhibition was 13%. `C=CCN1C(=O)N/C(=C/c2ccccc2OCC(=O)Nc2ccc(F)cc2)C1=O` showed an inhibition of 2.1%. `Cn1cccc1C(=O)NC(=O)COC(=O)c1ccccc1O` was tested, and the inhibition was 9.4%. `COc1ccc(OCc2n[nH]c(=S)n2N)cc1` was tested, and the inhibition was 80.7% (active). `CCOC(=O)c1c(C2COc3ccccc3O2)csc1NC(=O)c1ccco1` (centres undefined) was tested, and the inhibition was 55.5% (active). In the case of `S=C(Nc1ccc(Cl)cc1)Nc1ccc2cn[nH]c2c1`, the inhibition is reported as 23.6%. `CC(C)c1ccc(S(=O)(=O)/N=C2/C=CC(=O)c3ccccc32)cc1` gave an inhibition of 34.5%. For `COc1ccc(NS(=O)(=O)c2ccc(N3CCCC3)c(NC(=S)Nc3cccc(C)c3C)c2)cc1`, the inhibition was 78.9% (active). Work on `COc1ccc(C(=O)/C=C/C(=O)N(Cc2ccccc2OC)C(C(=O)NC2CCCCC2)c2ccncc2)c(O)c1` (centres undefined) yielded an inhibition of 13.1%. For `C=C1N(C)c2cc([N+](=O)[O-])c(N)cc2C1(C)C`, the inhibition was 94% (active). `CCOC(=O)CC1C(=O)NCCN1C(=O)c1cccc(C(F)(F)F)c1` (centres undefined) showed an inhibition of -0.3%. In the case of `CN1C(=O)/C(=C\C=C2/CCCN2C)N(C)C1=S`, the inhibition is reported as 53.2% (active). `COC(=O)c1ccc(C(=O)OC)c(NC(=O)COC(=O)c2ccc(OC)c(OC)c2OC)c1` showed an inhibition of 7.2%. `COc1ccc(/C=C(\C#N)C(=O)OCC(=O)NCc2ccccc2)cc1` was tested, and the inhibition was 0.9%. `O=S(=O)(c1ccc(Cl)cc1)c1cnc2ccccc2n1` was tested, and the inhibition was -6.4%. `CCC(C)(C)c1ccc(OCCN2C(=O)NC(C)(C)C2=O)cc1` showed an inhibition of 7.4%. `O=S1(=O)Nc2c(ccc3cccnc23)-c2ccccc21` was tested, and the inhibition was 62% (active). `C#CCNc1cc(-c2ccccc2)nc2ncnn12` gave an inhibition of -2.5%. With `N#Cc1ccccc1-n1c(N)c(C(=O)N2CCCC2)sc1=S` the inhibition was 71% (active). `CCN(CC)S(=O)(=O)c1cccc(C(=O)N/N=C/c2cc(OC)c(O)c(OC)c2)c1` showed an inhibition of 19.2%. Compound `c1ccc2[nH]c(SCCN3CCOCC3)nc2c1` has an inhibition of -3.1%. In the case of `Nc1c(C(=O)N2CCOCC2)sc(=S)n1-c1ccccc1`, the inhibition is reported as 53.3% (active). Compound `CC(NC(=O)c1ccccc1F)c1nnc(SCC(=O)N2CCN(c3ccccc3)CC2)n1C` (centres undefined) has an inhibition of -2.3%. With `Cn1c(=O)c2c(nc(NC3CCCCC3)n2CC(=O)C23CC4CC(CC(C4)C2)C3)n(C)c1=O` the inhibition was 1.2%. `CCOC(=O)c1sc(NC(=O)CSc2nnnn2-c2ccccc2)c(C(=O)OCC)c1C` showed an inhibition of 14.3%. With `O=S(=O)(Nc1ccc(Cl)cc1)c1ccc(N2CCOCC2)c(NC(=S)NCCN2CCOCC2)c1` the inhibition was 12.4%. In the case of `Cc1ccc(-c2nnc(SCC(=O)N/N=C/c3ccccc3C(=O)O)n2-c2ccccc2)cc1`, the inhibition is reported as -2.4%. For `O=C(NNC(=O)c1cc(OCC(F)(F)F)ccc1OCC(F)(F)F)c1ccc(Cl)c(Cl)c1`, the inhibition was 16.5%. `Cc1cccc(-n2nnc(C(=O)NCc3ccco3)c2N)c1` gave an inhibition of -18.8%. `Cc1nc(SCC(=O)c2ccccc2)n[nH]1` was tested, and the inhibition was 65.9% (active). Compound `CC1(C)C(=O)OC(c2cccn2-c2ccc([N+](=O)[O-])cc2)C2(CCCCC2)C1=O` (centres undefined) has an inhibition of 6.1%. With `COc1ccc(N2C(=O)/C(=C/c3cccs3)NC2=S)cc1` the inhibition was 65.2% (active). For `COCCn1c(Cc2ccccc2)nnc1SCC(=O)Nc1cc(C)on1`, the inhibition was 3.8%. For `CC(C)Cc1nnc(NC(=O)CS(=O)(=O)Cc2ccccc2)s1`, the inhibition was -0.2%. `O=C(O)c1ccccc1Cc1nc2cc(Cl)ccc2c(=O)[nH]1` gave an inhibition of -7.4%. In the case of `O=c1c(O[C@@H]2O[C@H](CO)[C@@H](O)[C@H](O)[C@H]2O)c(-c2ccc(O)c(O)c2)oc2cc(O)cc(O)c12`, the inhibition is reported as 62.8% (active). In the case of `Oc1c(C(c2ccccn2)N2CCOCC2)ccc2cccnc12` (centres undefined), the inhibition is reported as 60.9% (active). For `COc1ccc(-n2c(=S)[nH]c3c(sc(=S)n3-c3ccccc3)c2=O)c(OC)c1`, the inhibition was 62.6% (active). In the case of `CCN(CC)CCn1c(=N)n(CC(O)c2ccc(OC)c(OC)c2)c2ccccc21` (centres undefined), the inhibition is reported as -0.3%. With `CCOC(=O)N1CCN(C(c2cccnc2)c2ccc3cccnc3c2O)CC1` (centres undefined) the inhibition was 60.4% (active). Work on `Cc1nc(-c2ccc(O)c(O)c2)cs1` yielded an inhibition of 47%. With `O=C(Nc1cccc(S(=O)(=O)Nc2ccccc2F)c1)c1ccc2ccccc2n1` the inhibition was 70.4% (active). In the case of `C/C=C/C(=O)N1c2ccccc2C(C)=CC1(C)C`, the inhibition is reported as -2.5%. `CC(=O)Nc1ccc(S(=O)(=O)c2ccc(C)cc2)cc1` gave an inhibition of 10.7%. `O=c1[nH]c(=S)[nH]c2sccc12` was tested, and the inhibition was -13.4%. `CN(C)S(=O)(=O)c1cccc(NC(=S)Nc2ccc3cn[nH]c3c2)c1` gave an inhibition of 44.4%. `Cc1c(N=Nc2ccc(O)cc2)c(=O)n(-c2ccccc2)n1C` was tested, and the inhibition was 15.5%. Compound `COC(=O)c1c(C(=O)OC)c2cc(C(=O)c3ccccc3)ccn2c1Cl` has an inhibition of -15.3%. In the case of `Oc1ccc(C(=S)N2CCN(c3cccc(Cl)c3)CC2)cc1`, the inhibition is reported as 59.2% (active). Compound `CC(=O)c1c(OC(=O)c2ccco2)c2ccccc2n1C` has an inhibition of 4%. Work on `C=CCNc1ccc(F)c(F)c1N1CCCCCC1=O` yielded an inhibition of 4.8%. Work on `CCn1c(SCC(=O)N2CCCC2)nc2c(c1=O)SC(C)C2` (centres undefined) yielded an inhibition of 0.5%. In the case of `CC1(C)CC2(CC(c3ccccc3)Oc3cc(O)ccc32)NC(=O)N1` (centres undefined), the inhibition is reported as 2.6%. Compound `Cc1cccc(C)c1NC(=O)CSc1nnc([C@H](C)NC(=O)OC(C)(C)C)o1` has an inhibition of -1.6%. `CCN(C(=O)COC(=O)c1cc(-c2ccccc2)nc2c1c(C)nn2-c1ccccc1)C1CCS(=O)(=O)C1` (centres undefined) showed an inhibition of 14.7%. Compound `CN1CCN(C(=O)c2sc(=S)n(-c3ccccc3)c2N)CC1` has an inhibition of 2.8%. For `CCc1ccc(NC(=O)c2cc(C)on2)cc1`, the inhibition was 6.1%. `Cc1ccc(NC(=O)Cn2cc(C(F)(F)F)cc(Cl)c2=O)cc1Cl` was tested, and the inhibition was 3.2%. `Cc1nn(-c2ccccc2)c(N)c1Sc1cccc([N+](=O)[O-])c1` showed an inhibition of 5.2%. `CCC(Oc1ccc2c(c1)C(=O)CC(C)(C)O2)C(=O)NCCN1CCCCCC1` (centres undefined) showed an inhibition of 20%. With `N#C/C(=C/c1ccc(CNS(=O)(=O)c2ccccc2)o1)C(=O)NCc1ccccc1` the inhibition was 7.8%. With `COC(=O)CCSc1cc(NCCOC(C)=O)c([N+](=O)[O-])c2nonc12` the inhibition was 4.9%. With `CCN1CCc2c(C#N)c(NCc3ccccc3)nc(N(CC)CC)c2C1` the inhibition was 3%. `O=C(CC1SC(=O)N(Cc2cccc3ccccc23)C1=O)Nc1nccs1` (centres undefined) gave an inhibition of 9.8%. `COc1ccc(C(NC(=O)/C=C\c2ccco2)c2ccc(OC)c(OC)c2)cc1` (centres undefined) gave an inhibition of 3.2%. Work on `CC1(C)C2CCC1(CS(=O)(=O)N1CCOCC1)C(=O)C2` (centres undefined) yielded an inhibition of 7.9%. With `CCc1cccc(C)c1NC(=S)NCC1CCN(c2ccc(OC)cc2)C1` (centres undefined) the inhibition was 55% (active). In the case of `O=C(Nc1ccc(F)cc1)Nc1ccc(N2CCOCC2)c2nonc12`, the inhibition is reported as 15.4%. `CCOC(=O)c1c(NC(=O)Nc2ccccc2)sc(C)c1C` gave an inhibition of 12.6%. With `COC(=O)c1cc(O)c(O)c(O)c1` the inhibition was 34%. `Cc1cc(/C=C(\C#N)C(N)=O)c(C)n1-c1ccc(N2CCOCC2)c([N+](=O)[O-])c1` was tested, and the inhibition was 3.6%. With `CC1=C/C(=N\OS(=O)(=O)c2ccccc2)C=CC1=O` the inhibition was 96.1% (active). `CC(C)C(=O)Nc1ccccc1C(=O)OCC(=O)c1ccc2c(c1)OCCO2` gave an inhibition of 12.7%.

Reference: PubChem BioAssay AID1209 (Sanford-Burnham Center for Chemical Genomics, 2008)
